Our source for the Potency values is PubChem BioAssay (NCATS).

Results filed as inconclusive are left out. Where a call stands in place of a potency, no number is given. Calls of active or inactive are those of the source. Calls follow the shape of the dose curve; as a rule, active = well fitted inhibition curve with a large enough effect; inconclusive = small, poorly fitted or top-dose-only effect; inactive = flat fitted curve, though single readings scatter.

For this assay, the system named is Zika virus NS2B-NS3 protease. Description: Primary screen GU AMC qHTS for Zika virus inhibitors (AID 1347154). Also: nearly all actives have a fitted effect of over 70% in size. Particulars: Zika NS2B-NS3 unlinked protease, AMC fluorogenic substrate; series mostly up to 54.1 µM. In a few lines:
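Fluorogenic AMC-substrate cleavage by noncovalent NS2B-NS3 protease complex (25 nM, pH 8.0 Tris buffer with Tween 20) followed for 15 minutes at room temperature (~20% conversion). Percent inhibition from ex340/em450 signal change, fitted by 4-parameter Hill equation.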
As to `Oc1c(Br)cc(Br)cc1Br`, the Potency result is “inactive”.
In the case of `C[C@H]1CNCCc2ccc(Cl)cc21` it was “inactive”; in that of `CC1N=C(N)OC1c1ccccc1` (stereo not drawn), “inactive”.
The result for `CCO[C@H]1O[C@@H]2OC3(C)CC[C@H]4[C@H](C)CC[C@@H]([C@H]1C)[C@@]24OO3` reads “inactive”.
`Cc1ncc2n1-c1ccc(Cl)cc1C(c1ccccc1F)=NC2`: the Potency result is “inactive”.
The result for `COc1cc(N)c(Cl)cc1C(=O)NC1CN2CCC1CC2` (stereo not drawn) reads “inactive”.
The result for `CCC(=O)O[C@H]1CC[C@H]2[C@@H]3CCC4=CC(=O)CC[C@]4(C)[C@H]3CC[C@]12C` reads “inactive”.
As to `COc1cc(CC(C)N)cc2c1OCO2` (stereo not drawn), the Potency result is “inactive”.
The result for `CCOC(=O)NC(O)C(Cl)(Cl)Cl` (stereo not drawn) reads “inactive”.
The result for `NCc1cccnc1` reads “inactive”.
In the case of `OC(c1ccccc1)(c1ccccc1)C1CCNCC1` it was “inactive”.
`CC(C)=C[C@@H]1[C@@H](C(=O)OCc2coc(Cc3ccccc3)c2)C1(C)C`: the Potency entry was “inactive”.
In the case of `O=C1NCN(c2ccccc2)C12CCN(CCCOc1ccc(F)cc1)CC2` it was “inactive”.
Turning to `C1CN2CCC1CC2`, the Potency result was “inactive”.
The result for `CC[C@H]1C[C@@H]2C[C@H]3c4[nH]c5ccc(OC)cc5c4CCN(C2)[C@@H]13` reads “inactive”; that for `Cc1ccc(N=CN(C)C=Nc2ccc(C)cc2C)c(C)c1`, “inactive”.
The result for `CC#C[C@]1(O)CC[C@H]2[C@@H]3C[C@H](C)C4=CC(=O)CC[C@]4(C)[C@H]3CC[C@@]21C` reads “inactive”.
In the case of `CCOP(=S)(OCC)O/N=C(\C#N)c1ccccc1` it was “inactive”; in that of `C[N+](C)(C)CCOC(=O)C(O)(c1ccccc1)c1ccccc1`, “inactive”; in that of `N#Cc1nn(-c2c(Cl)cc(C(F)(F)F)cc2Cl)c(N)c1S(=O)C(F)(F)F` (stereo not drawn), “inactive”.
Take `CN(C)CCc1c[nH]c2cccc(O)c12`: the Potency result was “inactive”.
The result for `CCN(CC)Cc1nccn1-c1ccc([N+](=O)[O-])cc1C(=O)c1ccccc1Cl` reads “inactive”; that for `O=C1CN2CCOC2(c2ccccc2Cl)c2cc(Cl)ccc2N1` (stereo not drawn), “inactive”.
In the case of `CCOC(C(=O)OCCN(C)C)(c1ccccc1)c1ccccc1` it was “inactive”; in that of `CCc1cc(OC)c(C[C@H](C)N)cc1OC`, “inactive”; in that of `C#C[C@]1(O)C=C[C@H]2[C@@H]3CCC4=CC(=O)CC[C@@H]4[C@H]3CC[C@@]21CC`, “inactive”.
Take `CN1C(=O)[C@@H](NC(=O)c2cc3ccccc3[nH]2)N=C(c2ccccc2)c2ccccc21`: the Potency entry was “inactive”.
In the case of `CC(Cc1ccccc1)NCc1ccccc1Cl` (stereo not drawn) it was “inactive”; in that of `CN1C(=O)CN=C(c2ccccc2)c2cc([N+](=O)[O-])ccc21`, “inactive”; in that of `CNC(=O)NC(O)C(Cl)(Cl)Cl` (stereo not drawn), “inactive”.
As to `C[C@@H]1CC[C@H]2[C@@H](C)C(=O)O[C@@H]3O[C@@]4(C)CC[C@@H]1[C@]32OO4`, the Potency result was “inactive”.
In the case of `CCC(=O)OC1(c2ccccc2)CCN(C)CC1` it was “inactive”.
The result for `CCCC(C)C1(CC)C(=O)N=C(S)NC1=O` (stereo not drawn) reads “inactive”; that for `CC(C(O)c1ccccc1)N(C)C/C=C/c1ccccc1` (stereo not drawn), “inactive”; that for `COP(=O)(OC)C(O)C(Cl)(Cl)Cl` (stereo not drawn), “inactive”.
`CCOC(=O)C(c1c(O)c2ccccc2oc1=O)c1c(O)c2ccccc2oc1=O`: the Potency result was “inactive”.
With `C[C@H](CN1CCOCC1)C(C(=O)N1CCCC1)(c1ccccc1)c1ccccc1`, the Potency entry was “inactive”.
The result for `COP(=O)(OC)OC=C(Cl)Cl` reads “inactive”.
